SMILES strings stand for the structures. Hit rate of the full screen: of about 330,000 compounds, about 590 (0.18%) were called active. Shown is part of a subset that was picked to be rich in actives. Unmarked numbers belong to inactive results.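 Rule for the calls: active = superoxide response under a set limit, about three screen SD below normal (cut at about 65% in these data); inactive = the rest.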

The nature of the test: reduction of superoxide in aged yeast, primary screen, HTS (AID 2690).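 Note: yeast aged for seven days with compound at 30 °C before DHE staining; 100% = average MFI of all compound-treated wells on the plate with controls excluded.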 The note with it: S. cerevisiae aged cells, superoxide DHE fluorescence; at 10 µM; hits give low values.
`O=C(COC(=O)c1ccccc1)Nc1ccc(Cl)cc1C(=O)c1ccccc1`: the superoxide response (% of plate mean) is 104%.
With `CN1CCN(C(=S)SCC(=O)Nc2ccc(Cl)cc2C(=O)c2ccccc2)CC1` the figure was 63.3% (active); with `CNCC[C@H](Oc1ccc(C(F)(F)F)cc1)c1ccccc1`, 88.9%.
In the case of `Cc1cc(C)cc(NC(=S)NC2CC3CCCC(C2)N3Cc2cccs2)c1` (stereo not given), the superoxide response (% of plate mean) was 101%.
For `O=C(CCNS(=O)(=O)c1ccccc1)Nc1ccc(Cl)cc1C(=O)c1ccccc1` the value was 83.2%.
